Source: PubChem BioAssay
FUS suppressor – qHTS for Suppressors of FUS Proteinopathy: Primary screen using FUS-linked yeast assay. S. cerevisiae FUS-expressing, growth rescue, OD600, 24 h. Potency, µM (titrated, usually from 76.6 µM), hits mostly activators. hit rate 0.24% among 390,000;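 also: potency is read from the fitted curve at half-maximal effect; plate controls were DMSO vehicle for no effect and reference control for full effect; nearly all actives have a fitted effect of over 55% in size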
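Toxicity suppression screen in FUS-yeast. Cells induced with 2% galactose, starting OD 0.005, treated 24hr at 30C with compounds at multiple final concentrations; growth by OD600.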
TDP-43 yeast inh – qHTS of TDP-43 Inhibitors; TDP-43 expressing yeast growth rescue, BacTiter-Glo, 24 h; Potency, µM (highest dose often 46.1 µM), inactives show at the top dose growth rescue (activation), actives largely listed as activators; hit rate 1.8% among 410,000; also: potency is read from the fitted curve at half-maximal effect; % of control where 0% means no effect; nearly all actives have a fitted effect of over 50% in size
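Readout is BacTiter-Glo luminescence of cell growth, so inhibitors register as activators. TDP-43-expressing yeast at OD600=0.02 in galactose medium, after raffinose pregrowth to mid-log, were incubated with compound for 24 hr at 30 deg C.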
Abeta yeast res – qHTS for compounds that reverse cellular toxicity of Amyloid beta (A-beta) peptide in yeast: Primary Screen. hit rate 0.063% among 410,000. Potency, µM (highest dose often 46.1 µM), hits mostly activators. yeast expressing A-beta42, growth rescue, OD600, 48 h; response scale: 0% DMSO, 100% iron-clioquinol control; also: potency is read from the fitted curve at half-maximal effect; nearly all actives have a fitted effect of over 55% in size
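Growth rescue measured by 600 nm absorbance after 48 h yeast culture at 30 C with compound. Values normalized between DMSO and an equimolar ferric chloride plus clioquinol control.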
PTHR1 agonist – qHTS for PTHR1 Agonists: Primary Screen; Parathyroid hormone/parathyroid hormone-related peptide receptor (Homo sapiens), Q03431; HEK293 GP2 PTHR1 cells, GloSensor cAMP luminescence, 1 h; Potency, µM (series often up to 115 µM), without a hit: at the top dose activation, most hits filed as activators; hit rate 0.075% among 410,000; also: potency is read from the fitted curve at half-maximal effect; nearly all actives have a fitted effect of over 55% in size
Target sequence (Q03431 whole entry, looked up): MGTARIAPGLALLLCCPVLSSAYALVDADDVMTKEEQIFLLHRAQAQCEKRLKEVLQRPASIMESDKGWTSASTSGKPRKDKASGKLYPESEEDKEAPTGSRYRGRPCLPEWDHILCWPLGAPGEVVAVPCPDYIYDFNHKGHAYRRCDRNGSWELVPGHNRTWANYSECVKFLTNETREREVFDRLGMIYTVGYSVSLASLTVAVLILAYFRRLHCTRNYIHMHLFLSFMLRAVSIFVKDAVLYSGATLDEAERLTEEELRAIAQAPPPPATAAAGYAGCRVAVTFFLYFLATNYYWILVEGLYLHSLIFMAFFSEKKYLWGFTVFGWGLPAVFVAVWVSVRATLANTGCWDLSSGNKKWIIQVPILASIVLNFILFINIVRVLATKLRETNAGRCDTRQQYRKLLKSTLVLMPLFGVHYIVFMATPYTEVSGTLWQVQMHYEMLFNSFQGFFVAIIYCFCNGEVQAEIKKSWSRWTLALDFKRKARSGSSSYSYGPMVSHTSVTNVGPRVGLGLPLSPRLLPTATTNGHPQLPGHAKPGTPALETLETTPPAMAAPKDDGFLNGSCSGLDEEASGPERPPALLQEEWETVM
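HEK-293-derived GP2 cells expressing PTHR1 and a GloSensor cAMP reporter, 3,000/well, plated overnight, given luciferin plus IBMX (each 0.5 mM as added) for 1 h at 37 °C, then compound for 1 h at 37 °C. Luminescence was read after 15 min at room temperature.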
aSyn yeast inh – qHTS of alpha-syn Inhibitors | Potency, µM (series often up to 46.1 µM), for the others: at the top dose growth rescue (activation), usual class: activators | hit rate 0.14% among 370,000 | Yeast expressing alpha-synuclein, growth rescue, BacTiter-Glo, 24 h; also: potency is read from the fitted curve at half-maximal effect; % of control where 0% means no effect; nearly all actives have a fitted effect of over 65% in size
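Galactose-induced alpha-syn yeast (OD600=0.02, raffinose-pregrown) + pinned cpd, 24 hr, 30 deg C; growth by BacTiter-Glo luminescence. Growth restoration scores as activation.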
LDHA inh – qHTS assay for inhibitors of human lactate dehydrogenase; purified LDHA, NADH/diaphorase-resazurin fluorescence; active compounds read low; AID 1347041, 2019; activity change, % (values are at about 110 or 230 µM); hit rate 0.15% among 480,000; in the data active = activity change below about -30%; inconclusive = mostly about -25% to -30%;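 also: plate controls were DMSO wells for no effect and wells without enzyme for full effect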
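Resorufin fluorescence (ex540/em590), read at 0 and 20 min after diaphorase/resazurin addition, reports the NADH left after a 5 min room-temperature reaction of 2 nM human LDH5 with 0.06 mM NADH and 0.2 mM pyruvate.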
* hit, by the source's call; i = inactive; ? = inconclusive; . = no result shown; ! = not active in a repeat; [ ] = remark or other dose. This is a sample that favours compounds with a hit; in the whole collection about 1.9% have one here. Unless noted, calls follow the shape of the dose curve; as a rule, active = well fitted curve in the direction sought with a large enough effect; inconclusive = small, poorly fitted or top-dose-only effect, or another doubt; inactive = no such curve, though single readings can be large; an effect the other way counts as inactive or inconclusive.

SMILES	FUS suppressor	TDP-43 yeast inh	Abeta yeast res	PTHR1 agonist	aSyn yeast inh	LDHA inh
O=C(Nc1cccs1)Nc1ccccc1Cl	i	12%	i	-18%[57.5 µM]	-11%	-6
COCCN1C(=O)C(=O)/C(=C(/O)c2ccccc2)C1c1ccccc1 (stereo not given)	.	.	.	.	.	2
CC12CCC(C(=O)N(CC(O)CN3CCN(Cc4ccccc4)CC3)C1=O)C2(C)C (stereo not given)	i	2%	i	-1%	2%	-1
O=C(O)c1nn(Cc2ccccc2)c(=O)c2ccccc12	.	.	.	.	.	-32*
Cc1nc(Cl)cc(CS(=O)(=O)c2ccc(Cl)cc2)n1	i	2%	i	i	-9%	1
CC1CCN(S(=O)(=O)c2ccc3c(c2)CC(C)N3C(=O)C2CCC2)CC1 (stereo not given)	?	18µM*	.	-29%	12%	0
NC(=S)N/N=C/c1ccc(-c2ccc(Cl)c(Cl)c2)o1	i	20µM*	i	i	21%	-4
CCOc1ccccc1OCc1nn2c(C(C)C)nnc2s1	.	.	.	.	.	0
Cc1ccc(-c2nc(C(=O)NC3CCCCCC3)no2)cc1	i	18µM*	i	-39%	-3%	-4
COc1ccc(NC(=O)C2Cc3c(-c4ccc(Cl)cc4)ccnc3O2)cc1OC (stereo not given)	i	35µM*	i	-39%	6%	-7
CCCCCC(=O)NC(=S)Nc1cccc(C(C)=O)c1	i	-14%[0.397 µM]	8.9µM*	0%	4%	-3
Cc1cccc(C)c1OCC(=O)Nc1ccc2c(c1)OCCO2	i	14µM*	i	-12%	0%	1
N#C/C(=C/c1ccccc1OC(F)F)C(=O)O	.	.	.	.	.	6
CC(C)c1ccc2oc(-c3cc(N)ccc3O)nc2c1	i	20µM*	i	-14%[57.5 µM]	-11%	0
CCc1cccc(CC)c1NC(=O)c1ccc(CSc2ccc(C)cc2)cc1	.	.	.	.	.	3
CC1(C)Cc2c(C#N)c(N3CCN(C(=O)c4ccccc4)CC3)nc(Cc3ccccc3)c2CO1	i	8%	i	i	-1%	-10
CN(CCO)c1nc(-c2ccco2)c2c(c1C#N)CCCC2	.	.	.	.	.	14
COCCCN1C(=O)c2[nH]nc(-c3cc(C)cc(C)c3O)c2C1c1ccc(O)c(OC)c1 (stereo not given)	40µM*	8%	i	i	1%	1
Cc1ccc(C(=O)Cn2nnc(-c3cccs3)n2)cc1	i	-4%	i	-7%	0%	-10
Cc1ccccc1N=C1SC(CC(=O)Nc2ccc3ccccc3c2)C(=O)N1Cc1ccccn1 (stereo not given)	i	28µM*	i	i	?	-5
Nc1nc2c(s1)C(c1ccccc1OCc1ccccc1Cl)CC(=O)N2 (stereo not given)	.	.	.	.	.	82
O=C(Cc1ccccc1F)Nc1nc(-c2ccc(F)cc2)cs1	i	13µM*	i	-21%	-7%	0
CCn1c(CCCCc2n[nH]c(=S)n2CC)n[nH]c1=S	i	7%	i	?	-1%	-6
CC(c1ccccc1)n1cc2c(c1-c1ccccc1Br)c(=O)n(C)c(=O)n2C (stereo not given)	?	14µM*	i	-21%	.	-11
Cn1cccc1/C=C(\C#N)c1ccc(F)cc1	.	.	.	.	.	8
COc1ccc(OC)c(NC(=O)c2csc(Cl)c2OC)c1	?	20µM*	i	-11%	6%	-2
S=c1[nH]nc(Cc2ccc(Br)cc2)n1/N=C/c1ccc(Cl)cc1	i	8.9µM*	?	-20%	-14%	-5
COC(=O)/C(=C1/Oc2cc(C)oc(=O)c2S1)C(F)(F)F	.	8.9µM*	i	-21%	1%	-2
COc1ccccc1OCCNC(=O)C(=O)c1c[nH]c2ccccc12	i	?	i	-7%	12%	-15
